TbPYK inhibitor: qHTS of Trypanosoma Brucei Inhibitors | pyruvate kinase (Trypanosoma brucei), Q57TT1 | TbPYK enzyme, Kinase-Glo Plus ATP luminescence, 45 min | Potency, µM (top dose mostly 76.8 µM), hits mostly inhibitors | 0.12% of 410,000 active; also: nearly all actives have a fitted effect of over 50% in size
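Luminescence from Kinase-Glo Plus, added after a 45-minute room-temperature reaction, served as the end-point read-out. The enzyme and substrate were preincubated with compound before ADP (130 uM final) initiated turnover. Concentration-effect curves came from normalized qHTS data.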
LmPK inh: qHTS Assay for Inhibitors of Leishmania Mexicana Pyruvate Kinase (LmPK); Q27686; purified LmPK, Kinase-Glo ATP luminescence, 1 h; Potency, µM (series often up to 57.5 µM), usual class: inhibitors; 0.37% of 290,000 active
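Purified LmPK (0.1 nM) with 0.5 mM PEP and 0.1 mM ADP in imidazole buffer pH 7.2 with MgCl2/KCl, 1 h at room temperature. ATP formed was read by luciferase luminescence and normalized to no-enzyme and uninhibited controls.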
RE007 growth inh: qHTS Assay for Inhibitors of the HIV-1 protein Vpr; S. pombe RE007 Vpr strain, BacTiter-Glo ATP luminescence, 24 h; Potency, µM (series often up to 92.2 µM), usual class: inhibitors; 0.21% of 360,000 active; AID 651644, 2012; active = well fitted falling curve with a large enough effect; inconclusive = small, poorly fitted or top-dose-only effect; inactive = no such curve, though single readings can be large or run the other way; also: nearly all actives have a fitted effect of over 50% in size
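Fission yeast strain RE007, carrying one chromosomally integrated HIV-1 vpr copy, was seeded at OD 0.01 in PMG+AL medium with 23 nL pinned compound. After 24 h at 30 °C and 99% humidity, viability was read by BacTiter-Glo luminescence.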
SARS PLP yeast: qHTS of Yeast-based Assay for SARS-CoV PLP | AID 485353, 2010 | 0.19% of 330,000 active | S. cerevisiae expressing SARS-CoV PLpro, growth rescue | Potency, µM (top dose mostly 32.9 µM), most hits filed as activators; calls by dose curve; also: nearly all actives have a fitted effect of over 55% in size
Giardia FBPA inh-1: qHTS Assay for Inhibitors of Fructose-1,6-bisphosphate Aldolase from Giardia Lamblia | A8B2U2 | purified Giardia FBPA | Potency, µM (top dose mostly 59.6 µM), actives largely listed as inhibitors | 0.71% of 290,000 active | AID 2451, 2010; also: nearly all actives have a fitted effect of over 55% in size
Target sequence (A8B2U2 whole entry, looked up): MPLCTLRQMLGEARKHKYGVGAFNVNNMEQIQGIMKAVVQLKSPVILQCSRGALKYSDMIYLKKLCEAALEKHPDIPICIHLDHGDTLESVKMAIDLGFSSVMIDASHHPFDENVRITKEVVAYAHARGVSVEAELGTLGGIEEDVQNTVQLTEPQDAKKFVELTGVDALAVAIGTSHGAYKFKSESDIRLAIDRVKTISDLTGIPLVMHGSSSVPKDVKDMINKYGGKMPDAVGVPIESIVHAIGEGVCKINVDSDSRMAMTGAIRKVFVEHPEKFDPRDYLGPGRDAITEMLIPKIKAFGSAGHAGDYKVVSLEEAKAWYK
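Giardia FBPA (40 nM reagent) was preincubated 10 min at RT with compound (up to 57.5 uM final), then substrate plus GAPDH/TPI/NAD/arsenate coupling system with diaphorase/resazurin was added; resorufin fluorescence (525/598 nm) was read after 20 min.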
Giardia growth: qHTS Assay for Inhibitors of Fructose-1,6-bisphosphate Aldolase from Giardia Lamblia: Giardia lamblia growth inhibition; 5% of 1,500 active; Giardia lamblia trophozoite growth inhibition; shares compounds with Giardia FBPA inh-1; Potency, µM (series often up to 57.5 µM), actives largely listed as inhibitors;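 also: trophozoites exposed to compound for 48 h at 37 °C; nearly all actives have a fitted effect of over 70% in size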
Mammal cell tox: qHTS Assay for Inhibitors of Fructose-1,6-bisphosphate Aldolase from Giardia Lamblia: Mammalian cellular toxicity; shares compounds with Giardia FBPA inh-1; 4% of 1,500 active; Potency, µM (highest dose often 57.5 µM), most hits filed as inhibitors; mammalian cell viability counter-screen, qHTS;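 also: Chinese hamster ovary cells used as mammalian cytotoxicity surrogate; viability measured as cellular ATP by luminescence; compound exposure lasted 48 h before reading; nearly all actives have a fitted effect of over 60% in size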
Giardia FBPA inh-2: qHTS Assay for Inhibitors of Fructose-1,6-bisphosphate Aldolase from Giardia Lamblia: Primary screen confirmation; shares compounds with Giardia FBPA inh-1; purified Giardia aldolase enzyme activity, qHTS; Potency, µM (titrated, usually from 57.5 µM), hits mostly inhibitors; 5% of 1,500 active; also: nearly all actives have a fitted effect of over 45% in size
Rabbit aldolase: qHTS Assay for Inhibitors of Fructose-1,6-bisphosphate Aldolase from Giardia Lamblia: Rabbit FBPA Selectivity | shares compounds with Giardia FBPA inh-1 | Rabbit muscle FBPA enzyme inhibition, selectivity counter-screen | Potency, µM (highest dose often 57.5 µM), most hits filed as inhibitors | 4% of 1,500 active; also: nearly all actives have a fitted effect of over 60% in size
GAPDH coupling: qHTS Assay for Inhibitors of Fructose-1,6-bisphosphate Aldolase from Giardia Lamblia: Coupling assay counterscreen confirmation. shares compounds with Giardia FBPA inh-1. AID 2795, 2010. GAPDH coupling enzyme counterscreen, biochemical, qHTS. Potency, µM (doses to about 57.5 µM), actives largely listed as inhibitors. 6% of 1,500 active; also: nearly all actives have a fitted effect of over 55% in size
Large screens that a line does not name were inactive (follow-up assays come after a bar, where shown); [ ] = remark or other dose. Hits are enriched below; roughly 1.1% of the tested compounds scored in any of these assays. Unless noted, calls follow the shape of the dose curve; as a rule, active = well fitted curve in the direction sought with a large enough effect; inconclusive = small, poorly fitted or top-dose-only effect, or another doubt; inactive = no such curve, though single readings can be large; an effect the other way counts as inactive or inconclusive.

O=S(=O)(Nc1ccc(Cl)cc1)c1ccc(N2CCOCC2)c(NC(=S)NCCN2CCOCC2)c1	TbPYK inhibitor inconclusive, Giardia FBPA inh-1 5µM | Giardia growth inactive | Mammal cell tox inactive | Giardia FBPA inh-2 inconclusive | Rabbit aldolase 40µM | GAPDH coupling 40µM
COc1cccc(C2CC(=O)N3CN(c4ccccc4F)CSC3=C2C#N)c1 (stereo unspecified)	TbPYK inhibitor 3.5µM, Giardia FBPA inh-1 3.2µM | Giardia growth inactive[10.4 µM] | Mammal cell tox inactive | Giardia FBPA inh-2 inactive | Rabbit aldolase inactive | GAPDH coupling inactive
CCOc1ccc(N2CSC3=C(C#N)C(c4ccco4)CC(=O)N3C2)cc1 (stereo unspecified)	Giardia FBPA inh-1 7.9µM | Giardia growth inactive | Mammal cell tox inactive | Giardia FBPA inh-2 inconclusive | Rabbit aldolase inconclusive | GAPDH coupling inconclusive
CCC(=O)N/N=C(\C)CC(=O)Nc1ccc(F)cc1	none
Cc1ccc(NC(=O)C(NS(=O)(=O)c2ccc3c(c2)CCC(=O)N3)c2ccccc2)cc1C (stereo unspecified)	none (no result: LmPK inh, RE007 growth inh, SARS PLP yeast, Giardia FBPA inh-1)
CC(CN1CCCC1)OC(=O)c1ccc(Cl)cc1Cl (stereo unspecified)	Giardia FBPA inh-1 16µM | Giardia growth inactive | Mammal cell tox inactive | Giardia FBPA inh-2 inactive | Rabbit aldolase inactive | GAPDH coupling inactive
CC(=O)Nc1cccc(/C(C)=N/NC(N)=S)c1	Giardia FBPA inh-1 18µM | Giardia growth inactive | Mammal cell tox inactive | Giardia FBPA inh-2 inactive | Rabbit aldolase inactive | GAPDH coupling inactive
CC(C)CC(=O)Nc1nnc(S(=O)(=O)N(C)Cc2ccc(Cl)cc2)s1	none (no result: LmPK inh, RE007 growth inh, SARS PLP yeast, Giardia FBPA inh-1)
Nc1ccc(N2CCN(c3ccc(F)cc3)CC2)cc1	none
COc1ccc(CNc2nc3c(c(=O)n(C)c(=O)n3C)n2Cc2ccccc2Cl)cc1	none (no result: LmPK inh, RE007 growth inh, SARS PLP yeast, Giardia FBPA inh-1)
CC(CN1CCCCC1)OC(=O)c1ccc(Cl)cc1Cl (stereo unspecified)	none
NC(c1ccccc1)c1cccnc1 (stereo unspecified)	Giardia FBPA inh-1 10µM | Giardia growth inactive | Mammal cell tox inactive | Giardia FBPA inh-2 inactive | Rabbit aldolase inactive | GAPDH coupling inactive
CC1Cc2cc(S(=O)(=O)CCC(=O)Nc3ccc(OC(F)(F)F)cc3)ccc2N1C(=O)C1CC1 (stereo unspecified)	none (no result: LmPK inh, RE007 growth inh, SARS PLP yeast, Giardia FBPA inh-1)
NC(c1ccccc1)c1ccncc1 (stereo unspecified)	Giardia FBPA inh-1 inconclusive
Nc1ccc(N2CCCCC2)c(S(=O)(=O)Nc2ccccc2Cl)c1	Giardia FBPA inh-1 16µM | Giardia growth inactive | Mammal cell tox inactive | Giardia FBPA inh-2 inactive | Rabbit aldolase inactive | GAPDH coupling inactive
O=C(N/N=C/c1c(Cl)cccc1Cl)c1n[nH]c2c1CCCC2	none
CCN(CC)S(=O)(=O)c1ccc(C(=O)NC(=S)N(CCC#N)Cc2cccnc2)cc1	TbPYK inhibitor inconclusive, Giardia FBPA inh-1 13µM | Giardia growth inconclusive | Mammal cell tox inactive | Giardia FBPA inh-2 inactive | Rabbit aldolase inactive | GAPDH coupling inactive
